# From PubChem BioAssay (NCATS)
# Unmarked numbers belong to inactive results. Records with an inconclusive call do not appear. Entries that show only a call come without a potency. Active and inactive are the calls of the source. Unless noted, calls come from the whole dose curve; as a rule, active = well fitted curve in the direction sought with a large enough effect; inconclusive = small, poorly fitted or top-dose-only effect, or another doubt; inactive = no such curve, though single readings can be large; an effect the other way counts as inactive or inconclusive.
# Columns and labels:
# [1] = target: Nuclear receptor subfamily 1 group I member 2 (Rattus norvegicus) (UniProt Q9R1A7); experiment: qHTS assay for small molecule activators of the rat pregnane X receptor (rPXR) signaling pathway (AID 651751; call rule not given here); settings: rPXR reporter cells, luciferase (One-Glo), 24 h
# Sequence of Nuclear receptor subfamily 1 group I member 2 (Rattus norvegicus) (Q9R1A7 whole entry, looked up): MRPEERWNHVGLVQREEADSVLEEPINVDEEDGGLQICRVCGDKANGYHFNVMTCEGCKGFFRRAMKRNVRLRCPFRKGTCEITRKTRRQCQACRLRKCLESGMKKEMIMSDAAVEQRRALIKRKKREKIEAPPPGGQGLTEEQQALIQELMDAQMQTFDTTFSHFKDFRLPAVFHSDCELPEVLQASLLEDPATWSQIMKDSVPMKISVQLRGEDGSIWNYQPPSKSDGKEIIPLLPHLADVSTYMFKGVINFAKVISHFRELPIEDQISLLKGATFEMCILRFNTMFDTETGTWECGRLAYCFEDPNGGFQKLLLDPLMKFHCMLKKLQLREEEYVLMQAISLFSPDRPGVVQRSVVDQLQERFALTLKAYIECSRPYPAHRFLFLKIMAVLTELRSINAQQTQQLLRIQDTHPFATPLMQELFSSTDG
# [2] = qHTS assay for small molecule activators of the human pregnane X receptor (PXR) signaling pathway (AID 720659; call rule not given here); settings: DPX-2 HepG2 CYP3A4-luciferase, 24 h; series mostly up to 92.3 µM
# [3] = test system: astro; experiment: Drug repurposing screens with cells derived from glioblastoma tumor samples (AID 1345199); settings: viability, ATP luminescence, 48 h; series mostly up to 45.9 µM; note: nearly all actives have a fitted effect of over 40% in size; note: potency is the fitted concentration of half-maximal effect
# Procedure, shortened: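 Primary testing used CD133+ neurospheres from four GBM patients, seven concentrations, 48 h exposure and ATP-based viability; confirmation added three slower-growing patient lines.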
# [4] = qHTS assay to identify inhibitors of the type 1 interferon - major histocompatibility complex class I in skeletal muscle: Counter screen cell viability and HiBit confirmation (AID 1347412); settings: iHSKM muscle cells + IFN-b, HiBiT or CellTiter-Glo, 24 h; Potency: HiBiT; Viability, at 45.9 µM (top of the series); note: nearly all actives have a fitted effect of over 60% in size
# Procedure, shortened: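 Human myoblast knock-in line, 4.0 ng/ml IFN-beta stimulation, 24 h compound treatment. Endpoints: HiBiT lytic luminescence (HLA-B level) and CellTiter Glo (ATP). Dosing 12 concentrations, 3-fold steps, 46 uM highest final.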
smiles,measurement,setting,value
O=C1C=CC(=O)C=C1,max response,[1],0.171%
same,outcome,[2],inactive
COC(COC(N)=O)C1=C(N2CC2)C(=O)C(C)=C(N2CC2)C1=O (configuration not stated),Potency,[3],2.24 µM (active)
CC[C@H](C)[C@H]1O[C@]2(C=C[C@@H]1C)C[C@@H]1C[C@@H](C/C=C(\C)[C@@H](O[C@H]3C[C@H](OC)[C@@H](O[C@H]4C[C@H](OC)[C@@H](O)[C@H](C)O4)[C@H](C)O3)[C@@H](C)/C=C/C=C3\CO[C@@H]4[C@H](O)C(C)=C[C@@H](C(=O)O1)[C@]34O)O2,outcome,[2],inactive
CC(Cc1ccccc1)NC=O (configuration not stated),Potency,[3],inactive
O=c1c2ccccc2[se]n1-c1ccccc1,Potency,[3],22.4 µM (active)
Cc1cc(C)cc(C(=O)OC2C[C@H]3CC[C@@H](C2)N3C)c1 (some centres not stated),Potency,[3],inactive
CC(C)(C)c1cc(C=C(C#N)C#N)cc(C(C)(C)C)c1O,Potency,[4],inactive
C[C@]12CC[C@H](OS(=O)(=O)O)CC1=CC[C@@H]1[C@@H]2CC[C@]2(C)C(=O)CC[C@@H]12,Potency,[3],inactive
COc1ccc2c(c1OC)C(=O)OC2C1c2cc3c(cc2CCN1C)OCO3 (configuration not stated),max response,[1],3.69%
O=C(O)c1cc[c]([Hg][Cl])cc1,max response,[1],-6.42%
same,outcome,[2],inactive
